# Data taken from PubChem BioAssay AID540333 (Southern Research Specialized Biocontainment Screening …, 2011).
# About 320 (3.2%) of roughly 10,000 compounds were called active. What follows is part of a selection rich in actives, with near analogues and random picks from the rest. Unmarked numbers belong to inactive results. Cut-off read from the data, not from the text of the source: active = CPE inhibition mostly above about 9.1% (no sharp cut-off); inactive = mostly below about 7.2%.
# Test: antivirals protecting cells from dengue CPE – CPE readout, HTS (AID 540333)
# Details: Dengue virus CPE inhibition in host cells, at 20 µM; stronger effect = higher value
row,SMILES,CPE inhibition
1,O=S1(=O)CCC(NC(=S)N2CCCCC2)C1 (stereo not drawn),inactive
2,COc1ccc(CCNC(=O)CC2SC(=NCCc3ccccc3)NC2=O)cc1 (stereo not drawn),inactive
3,Cc1ccccc1NC(=O)C(=O)NC(C)CCc1ccccc1 (stereo not drawn),inactive
4,CC(=O)Nc1ccc(OCC(=O)NCCc2ccc(Cl)cc2)cc1,inactive
5,CCOc1ccc(/C=C/C(=O)NCc2ccccc2)cc1,inactive
6,Cc1ccc(S(=O)(=O)NN=C2C3CC4CC(C3)CC2C4)cc1[N+](=O)[O-],0.27%
7,CCOC(=O)c1c(C)[nH]c(C)c1C(=O)COC(=O)/C=C/c1ccc(OC(F)F)cc1,10.1% (active)
8,O=C(NC(=S)N1CCN(c2ccc(F)cc2)CC1)C12CC3CC(CC(C3)C1)C2,0.245%
9,CCCCC[C@H]1CN(CCCC)C(=O)[C@@H]1CC(=O)NCc1ccccc1,3.67%
10,O=C1c2ccccc2S(=O)(=O)c2cc(C(=O)N3CCN(c4ncccn4)CC3)ccc21,0.735%
11,O=C(NCCCN1CCOCC1)c1onc(CSc2ccc(F)c(F)c2)c1C(=O)NCCCN1CCOCC1,inactive
12,CC(=O)Oc1ccccc1C1=NN(C(=O)/C=C/c2ccccc2)C(c2ccccc2)C1 (stereo not drawn),8.09%
13,NS(=O)(=O)c1ccc(NC(=S)N2CCN(c3ccccc3)CC2)cc1,0.43%
14,COc1cc(OC)cc(-c2c(C#Cc3ccsc3)c3cc(-c4cccc5[nH]ccc45)ccc3n2C)c1,6.79%
15,Cc1ccc(NP(=O)(c2ccc(N(C)C)cc2NC(=O)c2cccs2)N2CCOCC2)cc1Cl (stereo not drawn),28.7% (active)
16,O=C(COC(=O)Cc1ccsc1)NC(c1ccccc1)c1ccccc1,inactive
17,CSc1ccc(/C=N/NC(=O)COc2ccc(Br)cc2Cl)cc1,3.23%
18,O=C(Nc1ccc(Cl)c(C(F)(F)F)c1)C(=O)N1CCCCC1,1.26%
19,CCOC(=O)c1cccc(C2=CC(=O)C[C@H](c3ccc(OC)cc3)C2)c1,11.8% (active)
20,COc1cccc(-c2ncc3ccccc3c2COC(=O)c2ccc(C(F)(F)F)cc2)c1,0.77%
21,Cc1ccc(/C=C2\SC(=S)N(CCC(=O)NNS(=O)(=O)c3ccc(C)cc3)C2=O)cc1,0.18%
22,CC(C)Oc1ccc(C(CC(=O)N(C)CCC#N)c2ccc(F)cc2)cc1 (stereo not drawn),0.65%
23,O=C(OC(C(=O)Nc1cccc(C(F)(F)F)c1)c1ccccc1)C1CCCCC1 (stereo not drawn),21.9% (active)
24,COc1ccc(C(=O)NCC(=O)OCC(=O)N2CCN(S(=O)(=O)c3ccccc3)CC2)cc1,inactive

row,SMILES,CPE inhibition
1,COc1ccc(NC(=O)CCC2CCCCC2)cc1S(=O)(=O)N1CCCCC1,11.6% (active)
2,COC(=O)C(C)Sc1ncnc2c1c(-c1ccccc1)cn2-c1ccc(OC)cc1 (stereo not drawn),2.83%
3,Cc1ccc(C)n1-c1ccc(NC(=O)c2ccccc2)cc1,inactive
4,O=C1[C@H]2[C@@H](c3ccc(Cl)cc3)N3C(=O)N(c4cccc(Cl)c4)C(=O)[C@@]3(Cc3ccccc3)[C@H]2C(=O)N1C1CCCCC1,15.5% (active)
5,CCCCSc1nnc(CNC(=O)C23CC4CC(CC(C4)C2)C3)n1Cc1ccccc1,8.5% (active)
6,CCOc1cc(/C=C2\C(=O)N(CCc3ccc(OC)c(OC)c3)C(C)=C2C(=O)OC)ccc1O,2.62%
7,CC(C)(C)C1CCC(=NNC(=O)CN(c2ccccc2)S(=O)(=O)c2ccccc2[N+](=O)[O-])CC1 (stereo not drawn),inactive
8,CCn1nc(C(=O)Nc2nc3ccccc3[nH]2)c2ccccc2c1=O,0.06%
9,O=C(COC(=O)c1cc(-c2ccccc2Cl)nc2ccccc12)Nc1ncc(C(F)(F)F)cc1Cl,inactive
10,O=C(Nc1nnc(C2CC2)s1)c1cc([N+](=O)[O-])ccc1N1CCCCC1,inactive
11,O=C(c1cnn(C(=O)COc2ccc(Cl)cc2)c1)c1ccccc1O,inactive
12,CC(C)c1ccc(NC(=O)COc2ccc(F)cc2C(=O)c2cnn(-c3ccccc3)c2)cc1,1.51%
13,N#C/C(=C\c1cccs1)c1nc2ccccc2[nH]1,inactive
14,Cc1cccn2c(=O)c(/C=C(\C#N)C(=O)NCc3ccco3)c(N3CCC(C(N)=O)CC3)nc12,0.26%
15,CC(NC(=O)COC(=O)[C@@H]1CCCN1S(=O)(=O)c1ccccc1F)C12CC3CC(CC(C3)C1)C2 (stereo partly drawn),inactive
16,Cn1c(SCC(=O)N2c3ccccc3CCc3ccccc32)nnc1-c1cc2ccccc2cc1O,11.1% (active)
17,CCn1c(SCC(=O)N/N=C/c2ccc(C)o2)nnc1-c1ccc(C(C)(C)C)cc1,0.345%
18,Cc1nn(-c2ccccc2)c(N)c1C(O)(C(F)(F)F)C(F)(F)F,0.32%
19,O=C(COC(=O)C12CC3CC(CC(C3)C1)C2)Nc1ccc([N+](=O)[O-])cc1Cl,1.98%
20,CCOc1ccc(N2C(=O)/C(=C/c3ccco3)N(C)C2=S)cc1,3.13%
21,O=C(Nc1cc(S(=O)(=O)N2CCCC2)ccc1OCC(F)(F)F)c1ccc(F)cc1,inactive
22,CC(C)(C)c1ccc(S(=O)(=O)N2CCSC2)cc1,0.03%
23,CCOc1ccc(Oc2c(/C=N/NC(=O)COc3ccccc3OC)c(C)nn2-c2ccccc2)cc1,inactive
24,N#Cc1c(NC(=S)NC(=O)c2ccccc2)sc2c1CCCC2,1.09%

row,SMILES,CPE inhibition
1,COC(=O)c1ccc(CSc2nnc(CS(=O)Cc3ccc(Br)cc3)n2-c2ccccc2)cc1 (stereo not drawn),9.53%
2,O=C(N/N=C/c1cc(Cl)cc([N+](=O)[O-])c1O)NC12CC3CC(CC(C3)C1)C2,15.6% (active)
3,O=C(CNC(=O)C12CC3CC(CC(C3)C1)C2)N1CCN(S(=O)(=O)/C=C/c2ccccc2)CC1,0.155%
4,CCCCCC(=O)Nc1ccccc1N1CCOCC1,0.445%
5,O=C(Nc1ccccc1)c1ccc(NCCc2ccccc2)c([N+](=O)[O-])c1,13.8% (active)
6,CCC(=O)NC(NC(=S)Nc1ccccc1Br)C(Cl)(Cl)Cl (stereo not drawn),0.015%
7,O=C1c2cccc3c(N4CCOCC4)c([N+](=O)[O-])cc(c23)C(=O)N1c1cccc2ccccc12,inactive
8,S=C(Nc1ccc(Oc2ccccc2)cc1)NC1CCCC1,0.255%
9,Cc1ccc(C(=O)NN2C(=O)C3C4c5ccccc5C(c5ccccc54)C3C2=O)cc1 (stereo not drawn),1.93%
10,O=C(/C=C/c1ccc(Cl)cc1Cl)N(Cc1ccccc1)C1CCS(=O)(=O)C1 (stereo not drawn),38.5% (active)
11,CC(C)(C)NC(=O)COC(=O)c1ccccc1Nc1ccc(SC(F)F)cc1,16.6% (active)
12,COc1ccc(-c2cn(-c3ccccc3)c3[n+]2CCS3)cc1,7.46%
13,COc1cc(CN(C2CCCCC2C)S(=O)(=O)c2ccc(S(=O)(=O)NC3CC3)cc2)cc(OC)c1OC (stereo not drawn),19.9% (active)
14,CCOC(=O)c1c(C(F)(F)F)cc(-c2ccc(F)cc2)nc1C,inactive
15,O=C(COC(=O)/C=C/c1ccccc1Cl)NC(=O)Cc1ccccc1,0.12%
16,Cc1ccc(C(=O)Nc2nnc(SCC(=O)N3CCCc4ccccc43)s2)cc1,0.06%
17,CS(=O)(=O)N(CC(=O)N/N=C/c1ccco1)c1ccccc1Br,0.19%
18,Cc1c(Cl)cccc1Nc1nc(N)nc(CSc2nc3ccccc3s2)n1,10.3% (active)
19,COc1ccc(NC(=O)Nc2cccc([N+](=O)[O-])c2)cc1Cl,0.865%
20,CC(C)(C)CNC(=O)c1cccc2c1C(=O)c1ccc(N3CCCC3)cc1S2(=O)=O,0.02%
21,O=C(CSc1nnc(CNC(=O)C23CC4CC(CC(C4)C2)C3)n1-c1ccccc1)Nc1ccccc1,1.45%
22,Cc1ccc(C(c2nnnn2C2CCCC2)N2CCc3ccccc32)cc1 (stereo not drawn),18.1% (active)
23,Cc1ccnc(NC(=S)NC(=O)c2ccco2)c1,0.58%
24,O=S(=O)(NCCCc1ccccc1)c1cccc2nsnc12,0.135%

row,SMILES,CPE inhibition
1,Cc1nn(-c2ccccc2)c(Cl)c1/C=C(\C#N)C(=O)NC(C)C,20% (active)
2,CCOc1cc(/C=C2\C(=O)N(c3cccc(C(F)(F)F)c3)C(=O)c3ccccc32)ccc1O,17.1% (active)
3,Cc1cccc(NC(=O)CN2C(=O)N/C(=C/c3cc(C)n(-c4ccncc4)c3C)C2=O)c1,inactive
4,O=C(Nc1cccc(C(F)(F)F)c1)C(Sc1ncnc2ccccc12)c1ccccc1 (stereo not drawn),2.71%
5,CCOC(=O)c1c(NC(=O)c2ccccc2N(C)S(=O)(=O)c2ccccc2)sc2c1CCCC2,0.225%
6,O=C(Nc1ccc(F)cc1F)c1cc2ncc(CCCl)cn2n1,0.045%
7,Cc1ccc(-c2csc(NC(CO)c3nc4ccccc4n3CCOCCO)n2)cc1 (stereo not drawn),0.615%
8,Cc1ccc(C)c(OCC(=O)Nc2ccc(S(=O)(=O)Nc3ccccn3)cc2)c1,0.235%
9,COc1ccc(NCc2ccc([N+](=O)[O-])s2)cc1,16.8% (active)
10,COc1cc(C2Nc3ccccc3C(=O)N2c2ccccc2)c(Br)cc1OCC(=O)O (stereo not drawn),inactive
11,COc1cc2cc(CCOC(=O)c3ccco3)oc(=O)c2cc1OC,0.275%
12,CC1=CC(C)(C)N(C(=O)CSc2nnc(N)s2)c2ccccc21,0.04%
13,CCOc1ccc(C(=O)Nc2ccc(-c3nc4ccccc4[nH]3)cc2)cc1[N+](=O)[O-],8.47% (active)
14,COc1cccc(NCc2ccc([N+](=O)[O-])s2)c1,inactive
15,CCN1C(=O)[C@@H]2[C@@H](c3ccc(SC4CCCCC4)cc3)N3CCC[C@@]3(C(=O)OC)[C@@H]2C1=O,0.855%
16,O=C(CNC(=O)c1ccc2ccccc2c1)OCC(=O)N1CCN(S(=O)(=O)c2ccc3ccccc3c2)CC1,inactive
17,CNC(=S)N(Cc1cccs1)Cc1cc2cc(OC)c(OC)cc2[nH]c1=O,inactive
18,C=CCOC(=O)C1=C(C)NC(SCC(N)=O)=C(C#N)C1c1cccs1 (stereo not drawn),0.32%
19,O=C(Nc1nc2c(s1)CCCC2)c1cc(-c2ccccc2)nc2ccccc12,5.19%
20,COc1nccnc1NS(=O)(=O)c1ccc(NC(=S)NC(=O)c2ccccc2)cc1,inactive
21,O=C(CSc1nc2ccccc2c(=O)n1-c1ccc(F)cc1F)c1c[nH]c2ccccc12,2.1%
